These results are taken from the supplement of paper PMC10849652.

Holding throughout (assay): log2 fold change, soluble protein after heating vs DMSO (PISA); higher = thermal stabilisation; K562 cells, 10 uM, 30 min; active = over 0.2 and 3.5 SD of the protein, either way, in both replicates (recomputed)
Compound in experiment [1]: CC[C@@H]1C(=O)N(C)c2cnc(Nc3ccc(C(=O)NC4CCN(C)CC4)cc3OC)nc2N1C1CCCC1
Summed up:
(§1)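 Soluble protein was quantified by TMTpro 16plex LC-MS/MS after channel sums were equalised. It was obtained as the supernatant after 21,000xg for 90 min from pooled aliquots of K562 cells (2×10^6 cells/mL, 10 μM compound, 30 min) heated for 3 min across 48°C-58°C and extracted in PBS with 0.5% NP-40 at 4°C. Thermal stability values are relative to control samples and come from duplicates. They are given as log2 fold changes.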

Compound in another experiment: CC[C@@H]1C(=O)N(C)c2cnc(Nc3ccc(C(=O)N[C@H]4CC[C@H](N5CCN(CC6CC6)CC5)CC4)cc3OC)nc2N1C(C)C [volasertib]
The gist of the method: as §1

Compound in experiment [2]: CC[C@H](C)N1C=C(C2=C(C=C(C=C21)C3=CN=C(C=C3)N4CCNCC4)C(=O)NCC5=C(C=C(NC5=O)C)C)C
Summed up: as §1

Compound in the next experiment: CC[C@H](C)[C@@H](C(=O)N[C@@H]([C@@H](C)O)C(=O)N[C@@H](CC(C)C)C(=O)[C@]1(CO1)C)NC(=O)[C@H]([C@@H](C)CC)N(C)C(=O)C [epoxomicin]
The gist of the method:
as §1

Compound in experiment [3]: CCn1c(C(=O)N(C2CC2)C2CC2)cc2c3c(ncn3C)c(Nc3cc(C)n(C)n3)nc21
Summed up: as §1

Compound in experiment [4]: CCn1cc(-c2ccnc3[nH]c(-c4cccc(CN(C)C)c4)cc23)c(-c2ccc(NC(=O)N(C)C)cc2)n1
Summed up: as §1

Compound in experiment [5]: CN(C)CC(=O)Nc1ccc2[nH]c(=O)c3ccccc3c2c1
The gist of the method:
as §1

Compound in a further experiment: CN(CCOC1=CC=C(C=C1)C[C@H]2C(=O)NC(=O)S2)C3=CC=CC=N3 (racemic) [rosiglitazone]
The gist of the method:
as §1

Compound in experiment [6]: CN1C2=C(C3=C1C(=O)N(N=C3)CC4=CC(=CC=C4)N)SC(=C2)S(=O)C
The gist of the method: as §1

Compound in experiment [7]: CN1CCC(CNc2ccc3ncc(-c4cccc(OC(F)(F)F)c4)n3n2)CC1
Summed up: as §1

Compound in the next experiment: CN1CCN(CCOc2cc(OC3CCOCC3)c3c(Nc4c(Cl)ccc5c4OCO5)ncnc3c2)CC1 [saracatinib]
The gist of the method: as §1

Compound in another experiment: CN1CCN(c2nc(C3=C(c4c[nH]c5ccccc45)C(=O)NC3=O)c3ccccc3n2)CC1 [sotrastaurin]
Summed up: as §1

Compound in another experiment: CN1CC[C@H](c2c(O)cc(O)c3c(=O)cc(-c4ccccc4Cl)oc23)[C@H](O)C1 [alvocidib]
Summed up:
as §1

Compound in the next experiment: CN1CCc2c(c3ccccc3n2Cc2ccc(C(=O)NO)cc2)C1 [Tubastatin A]
Summed up:
as §1

Compound in experiment [8]: CNC(=O)C1=CC=CC=C1NC2=NC(=NC=C2Cl)NC3=C(C=C(C=C3)N4CCOCC4)OC
Summed up: as §1

Compound in another experiment: CNC(=O)c1ccc(Nc2ncc(C(F)(F)F)c(NCc3nccnc3N(C)S(C)(=O)=O)n2)cc1 [defactinib]
Summed up:
as §1

Compound in the next experiment: CNCc1ccc(-c2[nH]c3cc(F)cc4c3c2CCNC4=O)cc1 [rucaparib]
The gist of the method:
as §1

Compound in experiment [9]: CNc1nc(-c2ccc3c(N)n[nH]c3c2)cc(N2C[C@@H](C(=O)NC3CCCCC3)CC[C@H]2C)n1
Summed up: as §1

Compound in another experiment: COC(=O)N[C@@H](C)CNc1nccc(-c2cn(C(C)C)nc2-c2cc(Cl)cc(NS(C)(=O)=O)c2F)n1 [encorafenib]
Summed up: as §1

Compound in experiment [10]: COC(=O)[C@H](CCSC)NC(=O)C1=C(C=C(C=C1)NC[C@H](CS)N)C2=CC=CC=C2
Summed up:
as §1

Targets with a hit are over-represented here; the source holds about 7,900 in all. About 0.6% of all pairs of compound and target were hits. A number with no mark means an inactive call.

UniProt Q15366, sequence (Q15366 whole entry, looked up): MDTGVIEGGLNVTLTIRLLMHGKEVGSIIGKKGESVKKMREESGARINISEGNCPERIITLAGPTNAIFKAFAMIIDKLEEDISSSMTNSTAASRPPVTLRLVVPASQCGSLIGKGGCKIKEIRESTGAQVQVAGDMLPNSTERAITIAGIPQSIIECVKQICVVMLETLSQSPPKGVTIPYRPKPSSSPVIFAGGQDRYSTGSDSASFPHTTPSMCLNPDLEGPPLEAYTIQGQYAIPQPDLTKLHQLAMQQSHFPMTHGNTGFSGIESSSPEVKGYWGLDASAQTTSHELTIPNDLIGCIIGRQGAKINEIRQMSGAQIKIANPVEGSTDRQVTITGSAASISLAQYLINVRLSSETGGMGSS
UniProt Q9Y478, sequence (Q9Y478 whole entry, looked up): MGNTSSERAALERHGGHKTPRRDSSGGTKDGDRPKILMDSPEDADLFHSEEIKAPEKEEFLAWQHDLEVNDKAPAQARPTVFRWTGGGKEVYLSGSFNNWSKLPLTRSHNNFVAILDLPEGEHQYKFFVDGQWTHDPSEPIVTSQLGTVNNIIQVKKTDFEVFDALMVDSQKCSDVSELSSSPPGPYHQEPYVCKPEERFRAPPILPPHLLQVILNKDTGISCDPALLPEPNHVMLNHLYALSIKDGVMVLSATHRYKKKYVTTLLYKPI
UniProt Q13362, sequence (Q13362 whole entry, looked up): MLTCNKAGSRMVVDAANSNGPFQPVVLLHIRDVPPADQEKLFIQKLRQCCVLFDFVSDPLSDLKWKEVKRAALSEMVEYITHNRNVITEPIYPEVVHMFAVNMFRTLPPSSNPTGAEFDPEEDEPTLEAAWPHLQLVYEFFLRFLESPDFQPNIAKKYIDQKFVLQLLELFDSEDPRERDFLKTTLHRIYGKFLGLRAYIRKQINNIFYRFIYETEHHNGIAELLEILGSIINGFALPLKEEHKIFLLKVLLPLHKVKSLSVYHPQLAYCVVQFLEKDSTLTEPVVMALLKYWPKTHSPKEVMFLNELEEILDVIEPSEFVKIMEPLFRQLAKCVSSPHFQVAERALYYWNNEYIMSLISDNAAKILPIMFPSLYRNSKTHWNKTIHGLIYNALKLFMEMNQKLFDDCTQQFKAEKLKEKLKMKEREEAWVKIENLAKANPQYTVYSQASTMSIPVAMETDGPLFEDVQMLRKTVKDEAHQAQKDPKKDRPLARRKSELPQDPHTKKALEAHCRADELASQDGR
UniProt Q02156, sequence (Q02156 whole entry, looked up): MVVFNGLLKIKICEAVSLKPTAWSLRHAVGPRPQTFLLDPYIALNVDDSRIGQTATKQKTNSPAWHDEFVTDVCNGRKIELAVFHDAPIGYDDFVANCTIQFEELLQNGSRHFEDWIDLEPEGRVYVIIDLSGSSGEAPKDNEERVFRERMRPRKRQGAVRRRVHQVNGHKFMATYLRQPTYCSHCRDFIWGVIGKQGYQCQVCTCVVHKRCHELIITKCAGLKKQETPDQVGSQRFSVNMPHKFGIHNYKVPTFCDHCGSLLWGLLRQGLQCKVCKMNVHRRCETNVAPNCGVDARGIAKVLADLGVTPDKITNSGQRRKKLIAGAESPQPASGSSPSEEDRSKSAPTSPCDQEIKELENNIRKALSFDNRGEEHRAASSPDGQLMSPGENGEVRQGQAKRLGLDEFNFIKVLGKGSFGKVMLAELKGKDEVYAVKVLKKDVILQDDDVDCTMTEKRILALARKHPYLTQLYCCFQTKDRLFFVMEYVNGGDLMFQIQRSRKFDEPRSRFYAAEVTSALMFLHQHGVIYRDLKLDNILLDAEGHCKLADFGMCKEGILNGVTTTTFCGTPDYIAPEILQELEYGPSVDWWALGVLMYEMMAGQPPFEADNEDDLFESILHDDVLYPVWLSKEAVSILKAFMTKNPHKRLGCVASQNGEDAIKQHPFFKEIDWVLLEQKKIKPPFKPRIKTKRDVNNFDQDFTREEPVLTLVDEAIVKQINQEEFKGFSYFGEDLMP
UniProt Q16512, sequence (Q16512 whole entry, looked up): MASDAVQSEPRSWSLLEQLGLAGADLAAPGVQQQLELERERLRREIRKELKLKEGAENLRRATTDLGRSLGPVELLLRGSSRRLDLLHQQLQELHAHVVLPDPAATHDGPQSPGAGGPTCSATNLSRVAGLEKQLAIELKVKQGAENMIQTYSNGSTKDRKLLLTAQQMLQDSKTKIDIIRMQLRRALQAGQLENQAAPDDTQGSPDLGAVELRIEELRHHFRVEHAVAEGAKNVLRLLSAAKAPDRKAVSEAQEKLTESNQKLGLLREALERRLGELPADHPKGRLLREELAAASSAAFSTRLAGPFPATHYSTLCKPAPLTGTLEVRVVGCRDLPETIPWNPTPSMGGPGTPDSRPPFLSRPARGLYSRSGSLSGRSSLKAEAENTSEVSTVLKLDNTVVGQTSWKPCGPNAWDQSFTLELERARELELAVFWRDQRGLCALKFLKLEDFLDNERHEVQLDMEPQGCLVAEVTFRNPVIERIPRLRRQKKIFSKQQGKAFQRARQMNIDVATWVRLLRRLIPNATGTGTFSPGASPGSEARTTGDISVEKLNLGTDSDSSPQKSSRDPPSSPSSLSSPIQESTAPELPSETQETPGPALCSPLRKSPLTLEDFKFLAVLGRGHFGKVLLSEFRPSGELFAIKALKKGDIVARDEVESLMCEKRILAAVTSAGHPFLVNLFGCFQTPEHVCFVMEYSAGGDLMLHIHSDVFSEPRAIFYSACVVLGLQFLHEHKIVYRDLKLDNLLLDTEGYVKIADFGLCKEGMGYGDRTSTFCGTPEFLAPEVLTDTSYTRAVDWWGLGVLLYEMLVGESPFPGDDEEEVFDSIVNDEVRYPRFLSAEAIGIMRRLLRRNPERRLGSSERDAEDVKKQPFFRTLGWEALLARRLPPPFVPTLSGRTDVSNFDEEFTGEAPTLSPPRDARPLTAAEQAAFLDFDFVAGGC
UniProt Q8N4L2, sequence (Q8N4L2 whole entry, looked up): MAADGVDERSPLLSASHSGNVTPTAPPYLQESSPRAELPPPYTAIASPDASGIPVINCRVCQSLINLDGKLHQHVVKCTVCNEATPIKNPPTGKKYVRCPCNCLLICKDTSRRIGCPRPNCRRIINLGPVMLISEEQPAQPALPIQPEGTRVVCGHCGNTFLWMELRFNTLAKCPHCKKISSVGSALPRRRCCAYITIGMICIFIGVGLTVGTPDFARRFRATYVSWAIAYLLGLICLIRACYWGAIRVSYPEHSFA
UniProt P27986, sequence (P27986 whole entry, looked up): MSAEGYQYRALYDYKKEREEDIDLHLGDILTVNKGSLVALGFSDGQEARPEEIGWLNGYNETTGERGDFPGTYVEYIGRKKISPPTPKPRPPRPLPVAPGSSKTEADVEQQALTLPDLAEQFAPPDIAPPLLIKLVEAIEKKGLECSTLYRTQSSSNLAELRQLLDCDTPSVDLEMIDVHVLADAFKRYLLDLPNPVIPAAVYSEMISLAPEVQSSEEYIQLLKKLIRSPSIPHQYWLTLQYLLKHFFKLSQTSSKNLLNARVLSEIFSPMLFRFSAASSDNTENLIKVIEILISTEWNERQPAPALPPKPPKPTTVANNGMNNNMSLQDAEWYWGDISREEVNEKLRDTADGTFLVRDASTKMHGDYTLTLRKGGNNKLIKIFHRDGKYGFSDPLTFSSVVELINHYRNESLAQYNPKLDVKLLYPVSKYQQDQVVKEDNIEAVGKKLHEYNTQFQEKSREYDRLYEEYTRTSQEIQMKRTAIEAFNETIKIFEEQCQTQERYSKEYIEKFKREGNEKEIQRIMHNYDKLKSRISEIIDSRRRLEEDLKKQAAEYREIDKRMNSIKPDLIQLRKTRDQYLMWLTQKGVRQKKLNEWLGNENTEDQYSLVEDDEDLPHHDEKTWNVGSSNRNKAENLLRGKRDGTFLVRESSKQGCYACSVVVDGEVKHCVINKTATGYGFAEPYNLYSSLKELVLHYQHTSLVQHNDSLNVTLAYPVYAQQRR

As to PRKCE (UniProt Q02156), the log2 fold change is -0.051 in experiment [1]; -0.125 in the experiment with volasertib; 0.099 in experiment [2]; 0.036 in the experiment with epoxomicin; -0.054 in experiment [3]; -0.067 in experiment [4]. The log2 fold change in experiment [5] is 0.036; with rosiglitazone, 0.068; in experiment [6], -0.106; in [7], -0.16; in the experiment with saracatinib, -0.02; with sotrastaurin, -0.425 (active). For the same target, the log2 fold change with alvocidib was -0.143; in the experiment with Tubastatin A it was -0.052; in experiment [8] it was 0.075; with defactinib it was -0.133; in the experiment with rucaparib it was -0.043; in [9] it was 0.006. In addition, the log2 fold change with encorafenib was 0.037; in [10], -0.06.
With PCBP2 isoform 3 (UniProt Q15366), the log2 fold change in experiment [1] is -0.069; in the experiment with volasertib, -0.263 (active); in [2], 0.071; with epoxomicin, 0.013; in experiment [3], -0.036; in experiment [4] it was -0.003. Moreover, the log2 fold change in experiment [5] is 0.043; with rosiglitazone, 0.062; in experiment [6], -0.001; in experiment [7] it was -0.081; with saracatinib, -0.023; in the experiment with sotrastaurin it was -0.084. Further, the log2 fold change in the experiment with alvocidib is -0.148; with Tubastatin A, 0.025; in experiment [8], -0.032; with defactinib, -0.187; with rucaparib, 0.041; in [9], 0.013. The log2 fold change with encorafenib is 0.075; in experiment [10] it was -0.058.
On to PIK3R1 (UniProt P27986), for which the log2 fold change in [1] is -0.04; with volasertib, -0.142; in experiment [2] it was -0.018; in the experiment with epoxomicin it was 0.036; in [3], -0.015; in experiment [4], -0.072. The log2 fold change in experiment [5] is -0.002; in the experiment with rosiglitazone, 0.095; in experiment [6], -0.064; in experiment [7] it was 0.127; with saracatinib, 0.014; in the experiment with sotrastaurin, 0.001. The log2 fold change with alvocidib is -0.079; with Tubastatin A, -0.017; in experiment [8], -0.014; in the experiment with defactinib, -0.06; in the experiment with rucaparib it was 0.052; in [9], 0.022. The log2 fold change is 0.08 in the experiment with encorafenib and -0.024 in experiment [10].
Turning to PKN1 isoform 2 (UniProt Q16512), the log2 fold change in experiment [1] is 0.005; with volasertib, -0.105; in experiment [2], 0.084; in the experiment with epoxomicin it was 0.014; in experiment [3], -0.185; in [4], -0.038. The log2 fold change was 0.009 in experiment [5]; 0.06 in the experiment with rosiglitazone; -0.021 in [6]; -0.772 (active) in experiment [7]; -0.018 with saracatinib; -0.645 (active) with sotrastaurin. Besides, the log2 fold change with alvocidib was -0.048; with Tubastatin A, 0.026; in [8], -0.088; in the experiment with defactinib, -0.121; in the experiment with rucaparib, 0.022; in [9], 0.026. Moreover, the figures for the log2 fold change (in the experiment with encorafenib; in experiment [10]) were 0.024 and -0.014, respectively.
Consider PIP4P2 (UniProt Q8N4L2), for which the log2 fold change in [1] was -0.092; with volasertib, -0.054; in [2] it was -0.07; in the experiment with epoxomicin it was -0.192; in [3], 0.053; in experiment [4], 0.004. Also, the log2 fold change in experiment [5] was -0.018; with rosiglitazone, 0.008; in experiment [6] it was -0.016; in experiment [7] it was -0.375 (active); with saracatinib, 0.056; in the experiment with sotrastaurin, -0.003. Also, the log2 fold change was -0.048 with alvocidib; 0.072 with Tubastatin A; -0.007 in experiment [8]; 0.004 with defactinib; -0.003 with rucaparib; -0.106 in experiment [9]. The log2 fold change with encorafenib was -0.04; in experiment [10], 0.093.
Consider PRKAB1 (UniProt Q9Y478), for which the log2 fold change was -0.079 in [1]; -0.418 (active) with volasertib; 0.045 in experiment [2]; 0.055 with epoxomicin; -0.05 in experiment [3]; -0.018 in experiment [4]. For the same target, the log2 fold change in [5] is 0.022; with rosiglitazone, -0.002; in experiment [6], -0.026; in experiment [7], -0.155; in the experiment with saracatinib, 0.077; with sotrastaurin, 0. The log2 fold change with alvocidib is -0.041; with Tubastatin A, 0.087; in [8] it was -0.117; with defactinib, -0.037; with rucaparib, 0.011; in experiment [9] it was -0.02. Also, the log2 fold change was 0.028 with encorafenib and -0.021 in [10].
For the target PPP2R5C isoform 5 (UniProt Q13362), the log2 fold change was -0.12 in [1]; -0.429 (active) with volasertib; 0.019 in experiment [2]; 0.06 with epoxomicin; -0.086 in [3]; -0.009 in [4]. Also, the log2 fold change in experiment [5] is -0.023; with rosiglitazone, 0.021; in [6] it was -0.027; in [7] it was -0.203; with saracatinib, 0.007; with sotrastaurin it was -0.018. Also, the log2 fold change with alvocidib is -0.045; with Tubastatin A it was 0.014; in experiment [8], -0.02; in the experiment with defactinib it was -0.044; with rucaparib, -0.019; in [9] it was 0.023. For the same target, the log2 fold change is 0.126 in the experiment with encorafenib and -0.042 in experiment [10].
